Measured values published in PubChem BioAssay (Tox21).
Results filed as inconclusive are left out. Calls of active or inactive are those of the source. Unless noted, calls follow the shape of the dose curve; as a rule, active = well fitted curve in the direction sought with a large enough effect in the repeat runs; inconclusive = weak or mixed curves; inactive = no such curve, though single readings can be large; an effect the other way counts as inactive or inconclusive.

Experiments:
[1] = qHTS assay to identify small molecule agonists of H2AX (AID 1224845; active = well fitted activation curve with a large enough effect in the signal ratio in the repeat runs, not every such curve was filed as active; the % refers to the signal ratio)
In short: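 Wild-type CHO-K1 cells, plated overnight, exposed 3hr at 37C to 15 concentrations (0.76% DMSO final). Lysed, then HTRF anti-pH2AX (S139) cryptate and anti-H2AX-d2 antibodies, 24 hr room temperature; 665/620 nm emission read.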

[2] = qHTS assay to identify small molecule agonists of the hypoxia (HIF-1) signaling pathway (AID 1224846; active = well fitted activation curve with a large enough effect in the signal ratio in the repeat runs, not every such curve was filed as active; the % refers to the signal ratio)
In short: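 In ME-180 cells bearing an HRE-bla construct, 17 h treatment with DMSO-dissolved compounds at 37C was followed by CCF4-AM loading to quantify reporter induction.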

[3] = qHTS assay to identify small molecule antagonists of the estrogen related receptor (ERR) signaling pathway from Tox21 library (AID 1224848); also: nearly all actives have a fitted effect of over 50% in size; also: potency is read from the fitted curve at half-maximal effect
In short: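 Quantitative high-throughput format: ERR reporter cells (2,000/well) pre-incubated 6 h, treated 18 h at 37 C with compounds in DMSO alongside positive and negative controls, then read by ONE-Glo luminescence.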

[4] = qHTS assay to identify small molecule agonists of the estrogen related receptor (ERR) signaling pathway from Tox21 library (AID 1224849; calls by dose curve; also: nearly all actives have a fitted effect of over 15% in size); details: ERR reporter cell line, ONE-Glo luciferase, 18 h; at 92.4 µM (top of the series) unless noted
In short: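 Reporter cells (ERR, NTP source) treated with Tox21 10K compounds 18 h, 37 C. Readout: ONE-Glo luminescence, 30 min RT.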

[5] = qHTS RealTime-Glo MT Cell Viability Assay in HepG2 cells - 24 hour (AID 1224867); also: nearly all actives have a fitted effect of over 50% in size
In short: (§1)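 Cells + NanoLuc/prosubstrate dispensed (600 cells/well) → 5 h at 37 C/5% CO2 → compounds in DMSO transferred → 40 h incubation at 37 C, luminescence read at 0, 8, 16, 24, 32, 40 h.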

[6] = A CellTox Green Cytotoxicity Assay to monitor cytotoxicity in HEK293 cells - 0 hour (AID 1224869); also: nearly all actives have a fitted effect of over 50% in size
In short: (§2)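 Homogeneous no-lysis format: HEK293 cell suspension mixed with CellTox Green reagent, seeded, incubated 5 h at 37 C/5% CO2, then dosed by pintool with compound in DMSO.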

[7] = qHTS RealTime-Glo MT Cell Viability Assay in HepG2 cells - 40 hour (AID 1224870); also: nearly all actives have a fitted effect of over 50% in size
In short: (§3)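 HepG2 cells (600/well) mixed with RealTime-Glo MT reagent, settled 5 h at 37 C/5% CO2 before compound addition. Nonlytic NanoLuc luminescence from viable-cell prosubstrate reduction read repeatedly during 40 h treatment at 37 C.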

[8] = A CellTox Green Cytotoxicity Assay to monitor cytotoxicity in HEK293 cells - 40 hour (AID 1224871); also: nearly all actives have a fitted effect of over 45% in size; also: potency is read from the fitted curve at half-maximal effect
In short: as §2

[9] = qHTS RealTime-Glo MT Cell Viability Assay in HEK293 cells - 16 hour (AID 1224872); also: nearly all actives have a fitted effect of over 50% in size; also: potency is read from the fitted curve at half-maximal effect; as to activity change, negative = cytotoxicity: top concentration of the series differs between compounds
In short: (§4)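 Tox21 10K qHTS, HEK293, 600 cells/well, RealTime-Glo reagent co-dispensed with cells; 5 h preincubation, compound by pintool, 37 C, luminescence at 0–40 h.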

[10] = qHTS RealTime-Glo MT Cell Viability Assay in HEK293 cells - 40 hour (AID 1224874); details: RealTime-Glo luminescence; max response: hits give low values; also: nearly all actives have a fitted effect of over 50% in size; also: potency is read from the fitted curve at half-maximal effect
In short: (§5)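 Measured as luminescence from the same continuously cultured HEK293 wells at successive time points (0, 8, 16, 24, 32, 40 h) after compound addition. Reagent present from seeding; dosing at 5 h; incubation 37 C.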

[11] = A CellTox Green Cytotoxicity Assay to monitor cytotoxicity in HEK293 cells - 24 hour (AID 1224875); also: nearly all actives have a fitted effect of over 45% in size; also: potency is read from the fitted curve at half-maximal effect
In short: as §2

[12] = A CellTox Green Cytotoxicity Assay to monitor cytotoxicity in HepG2 cells - 16 hour (AID 1224876); also: nearly all actives have a fitted effect of over 45% in size; also: potency is read from the fitted curve at half-maximal effect
In short: (§6)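 Fluorescent DNA-binding dye, 600 HepG2 cells/well, 5 h preincubation then compound in DMSO; same plates read at 0–40 h, 37 C.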

[13] = qHTS RealTime-Glo MT Cell Viability Assay in HepG2 cells - 32 hour (AID 1224877); also: nearly all actives have a fitted effect of over 55% in size
In short: as §1

[14] = A CellTox Green Cytotoxicity Assay to monitor cytotoxicity in HepG2 cells - 24 hour (AID 1224878); also: nearly all actives have a fitted effect of over 45% in size; also: potency is read from the fitted curve at half-maximal effect
In short: as §6

[15] = A CellTox Green Cytotoxicity Assay to monitor cytotoxicity in HepG2 cells - 40 hour (AID 1224879); also: nearly all actives have a fitted effect of over 40% in size; also: potency is read from the fitted curve at half-maximal effect
In short: as §6

[16] = qHTS RealTime-Glo MT Cell Viability Assay in HEK293 cells - 0 hour (AID 1224880); also: nearly all actives have a fitted effect of over 45% in size; also: potency is read from the fitted curve at half-maximal effect; as to activity change, negative = cytotoxicity: top concentration of the series differs between compounds
In short: as §5

[17] = qHTS assay to identify small molecule agonists of H2AX - cell viability counter screen (AID 1224847; calls by dose curve; also: top concentration of the series differs between compounds; nearly all actives have a fitted effect of over 30% in size)
In short: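 For this counter screen, overnight-attached CHO-K1 cells received test compounds (15 concentrations, 0.76% DMSO final); 3 hr later at 37C, CellTiter-Glo reagent was added and luminescence recorded after 30 min at room temperature.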

[18] = qHTS RealTime-Glo MT Cell Viability Assay in HepG2 cells - 8 hour (AID 1224873); also: nearly all actives have a fitted effect of over 55% in size
In short: as §3

[19] = qHTS RealTime-Glo MT Cell Viability Assay in HEK293 cells - 32 hour (AID 1224868)
In short: as §4
% is scaled to controls: 0 for no effect and ±100 for the full control effect.

Cc1ncc(CO)c(C=O)c1O
inactive: Potency [1] | Potency [2] | Potency [3] | activity change, positive = activation [4] 2.22% [at 42.5 µM] | Potency [5] | Potency [6] | Potency [7] | Potency [8] | Potency [9] | max response [10] 0.556% | Potency [11] | Potency [12] | Potency [13] | Potency [14] | Potency [15] | Potency [16]

COc1cc(C(=O)OCCCN2CCCN(CCCOC(=O)c3cc(OC)c(OC)c(OC)c3)CC2)cc(OC)c1OC
inactive: Potency [1] | Potency [2] | Potency [17] | Potency [3] | activity change, positive = activation [4] -15% [at 42.5 µM] | Potency [5] | Potency [6] | Potency [7] | Potency [18] | Potency [12] | Potency [13] | Potency [16]
active: Potency [9] 5.35 µM | Potency [10] 9.52 µM | Potency [15] 23.9 µM

CC(CSC(=O)c1ccccc1)C(=O)N1C[C@@H](Sc2ccccc2)C[C@H]1C(=O)O (stereo partly specified)
inactive: activation (H2AX phosphorylation) [1] 0.449% [at 31.6 µM] | activation [2] 0.628% [at 15.8 µM] | activity change, negative = cytotoxicity [17] 1.45% [at 31.6 µM] | activity, negative = inhibition [3] -0.558% [at 19 µM] | activity change, positive = activation [4] -0.059% [at 19 µM] | activity change, negative = cytotoxicity [5] 3.68% [at 15.8 µM] | activity change, negative = cytotoxic [19] -4.06% [at 15.8 µM] | cytotoxicity [6] -0.576% [at 15.8 µM] | activity change, negative = cytotoxic [7] 2.68% [at 15.8 µM] | cytotoxicity increase [8] 1.14% [at 15.8 µM] | activity change, negative = cytotoxicity [9] -4.93% [at 15.8 µM] | viability change, negative = cytotoxic [18] 1.39% [at 15.8 µM] | max response [10] -5.01% | activity change [11] 3.46% [at 15.8 µM, hits give high values] | cytotoxicity increase [12] -2.05% [at 15.8 µM] | activity change, negative = cytotoxic [13] 4.17% [at 15.8 µM] | cytotoxicity [14] -1.93% [at 15.8 µM] | cytotoxicity increase [15] -0.523% [at 15.8 µM] | activity change, negative = cytotoxicity [16] -6.47% [at 15.8 µM]

Nc1ccccc1S(=O)(=O)c1ccccc1
inactive: Potency [1] | Potency [2] | activity change, positive = activation [4] -20.8% | Potency [6] | Potency [7] | Potency [8] | Potency [9] | max response [10] -22.9% | Potency [11] | Potency [12] | Potency [13] | Potency [14] | Potency [15] | Potency [16]

Cc1cccc(Nc2ccccc2)c1
inactive: Potency [1] | Potency [2] | Potency [19] | Potency [6] | Potency [7] | max response [10] -10.8% | Potency [13] | Potency [16]
active: Potency [8] 34.7 µM | Potency [11] 38.9 µM | Potency [12] 43.6 µM | Potency [15] 38.9 µM

O=C(NCC1CN(c2ccc(N3CCOCC3=O)cc2)C(=O)O1)c1ccc(Cl)s1 (stereo unspecified)
active: Potency [3] 23.7 µM
inactive: Potency [1] | Potency [17] | activity change, positive = activation [4] -38.4% [at 42.5 µM] | Potency [5] | Potency [19] | Potency [7] | Potency [8] | Potency [9] | Potency [18] | max response [10] -20.3% | Potency [11] | Potency [13] | Potency [16]

C[C@@H]1C[C@H]2[C@@H]3CCC4=CC(=O)C=C[C@]4(C)[C@@]3(F)[C@@H](O)C[C@]2(C)[C@@]1(O)C(=O)COC(=O)c1ccncc1
active: Potency [16] 3.01 µM
inactive: Potency [1] | Potency [2] | Potency [17] | Potency [5] | Potency [19] | Potency [7] | Potency [8] | Potency [9] | Potency [18] | max response [10] -17.8% | Potency [11] | Potency [12] | Potency [13] | Potency [14] | Potency [15]

CCCCCCCCCCCCCCCCOS(=O)(=O)O
active: Potency [8] 21.3 µM | Potency [11] 19 µM
inactive: Potency [1] | Potency [2] | activity change, positive = activation [4] -16% [at 42.5 µM] | Potency [5] | Potency [19] | Potency [7] | Potency [9] | max response [10] -27.5% | Potency [13] | Potency [16]

O=C1CCC(=O)O1
inactive: Potency [1] | Potency [2] | Potency [17] | Potency [3] | activity change, positive = activation [4] 5.7% | Potency [5] | Potency [19] | Potency [6] | Potency [7] | Potency [9] | Potency [18] | max response [10] 3.63% | Potency [11] | Potency [12] | Potency [13] | Potency [14] | Potency [15] | Potency [16]

CCC(CC)Nc1ccc(C)c(C)c1
inactive: Potency [1] | Potency [2] | Potency [17] | Potency [5] | Potency [19] | Potency [6] | Potency [7] | Potency [8] | Potency [9] | Potency [18] | max response [10] 12.5% | Potency [11] | Potency [12] | Potency [13] | Potency [15] | Potency [16]

CCC(=O)O[C@]1(C(=O)CCl)[C@@H](C)C[C@H]2[C@@H]3CCC4=CC(=O)C=C[C@]4(C)[C@@]3(F)[C@@H](O)C[C@@]21C
inactive: Potency [1] | Potency [2] | Potency [17] | activity change, positive = activation [4] -18.7% [at 42.5 µM] | Potency [6] | Potency [7] | Potency [8] | Potency [18] | Potency [11] | Potency [12] | Potency [14] | Potency [15] | Potency [16]

CN(C)CCOC(c1ccccc1)c1ccc(Br)cc1 (stereo unspecified)
inactive: Potency [1] | Potency [17] | Potency [3] | activity change, positive = activation [4] -2.31% [at 42.5 µM] | Potency [5] | Potency [6] | Potency [7] | Potency [8] | Potency [9] | Potency [11] | Potency [13] | Potency [16]
active: Potency [14] 23.9 µM | Potency [15] 23.9 µM

CCCOC(C(=O)OC1CCN(C)CC1)(c1ccccc1)c1ccccc1
inactive: Potency [1] | Potency [2] | Potency [17] | activity change, positive = activation [4] -25.8% [at 42.5 µM] | Potency [5] | Potency [6] | Potency [7] | Potency [18] | Potency [13] | Potency [16]
active: Potency [14] 23.9 µM | Potency [15] 23.9 µM

c1ccc(CNCCNCc2ccccc2)cc1
inactive: Potency [1] | Potency [2] | Potency [17] | Potency [5] | Potency [19] | Potency [7] | Potency [8] | Potency [9] | Potency [18] | max response [10] 7.91% | Potency [11] | Potency [12] | Potency [14] | Potency [15] | Potency [16]
